These results are taken from PubChem BioAssay (NCATS).

Structures are written as SMILES. Inconclusive results are not listed. Calls of active or inactive are those of the source. Calls come from the whole dose curve; as a rule, active = well fitted curve in the direction sought with a large enough effect; inconclusive = small, poorly fitted or top-dose-only effect, or another doubt; inactive = no such curve, though single readings can be large; an effect the other way counts as inactive or inconclusive.

The target in assay [1] is Rap guanine nucleotide exchange factor 3 (Homo sapiens) (UniProt O95398). The assay can be described thus: Confirmatory qHTS for antagonist of cAMP-regulated guanine nucleotide exchange factor 3 (EPAC1) (AID 1645880). Note: nearly all actives have a fitted effect of over 55% in size. Note: potency is the fitted concentration of half-maximal effect. The essentials:
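Released BODIPY-GDP fluoresces less than Rap1-bound BODIPY-GDP; the signal is followed at 480/540 nm at 5-min intervals over 30 min, after 5 min at room temperature. Reactions contain 100 nM EPAC1, 250 nM RAP1B-BODIPY-GDP and 50 uM GDP; results are normalized to ATA and DMSO.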
On the technique in general: Quantitative high-throughput screening tests each substance at several concentrations.

The target is the same in assay [2]. The assay can be described thus: Confirmatory qHTS for agonist of cAMP-regulated guanine nucleotide exchange factor 3 (EPAC1) (AID 1645881).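 For activation: EPAC1 catalysed release of BODIPY-GDP from Rap1B seen as fluorescence loss; 100% = effect of cAMP agonist control.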 Note: nearly all actives have a fitted effect of over 75% in size. Note: potency is the fitted concentration of half-maximal effect.
Assay [3] deals with Rap guanine nucleotide exchange factor 4 (Homo sapiens) (UniProt Q8WZA2). The experiment in a line: Confirmatory qHTS for agonist of cAMP-regulated guanine nucleotide exchange factor 4 (EPAC2) (AID 1645884). For activation: % is set by controls: 0 for no effect and ±100 for the full control effect.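 Note: nucleotide exchange releases bodipy-GDP from Rap1 and this lowers its fluorescence; nearly all actives have a fitted effect of over 65% in size.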 Note: potency is the fitted concentration of half-maximal effect.
The target is the same in assay [4]. The experiment in a line: Confirmatory qHTS for antagonist of cAMP-regulated guanine nucleotide exchange factor 4 (EPAC2) (AID 1645885). For activity change, negative = inhibition: % is set by controls: 0 for no effect and ±100 for the full control effect. Note: nearly all actives have a fitted effect of over 25% in size. Note: potency is the fitted concentration of half-maximal effect.
The target of assay [5] is Rap guanine nucleotide exchange factor 3 (Homo sapiens) (UniProt O95398). The experiment in a line: Counterscreen qHTS for antagonist of cAMP-regulated guanine nucleotide exchange factor 3 (EPAC1) (AID 1645888). Note: % of control where 0% means no effect. The procedure, abridged:
(§1)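 Rap1B–BODIPY-GDP (250 nM) with 50 uM GDP; compounds pin-transferred to 9.74 nM–152 uM final (activator) or from 7.32 nM upwards (inhibitor). Fluorescence Ex/Em 480/540 nm read at 5 and 30 min, then after adding cAMP or buffer, at room temperature.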

Assay [6] shares this target. The experiment in a line: Counterscreen qHTS for agonist of cAMP-regulated guanine nucleotide exchange factor 3 (EPAC1) (AID 1645889). For activation: % of control where 0% means no effect. Note: nearly all actives have a fitted effect of over 40% in size. Note: potency is the fitted concentration of half-maximal effect. The essentials:
as §1

Rap guanine nucleotide exchange factor 3 (Homo sapiens), sequence (O95398 whole entry, looked up): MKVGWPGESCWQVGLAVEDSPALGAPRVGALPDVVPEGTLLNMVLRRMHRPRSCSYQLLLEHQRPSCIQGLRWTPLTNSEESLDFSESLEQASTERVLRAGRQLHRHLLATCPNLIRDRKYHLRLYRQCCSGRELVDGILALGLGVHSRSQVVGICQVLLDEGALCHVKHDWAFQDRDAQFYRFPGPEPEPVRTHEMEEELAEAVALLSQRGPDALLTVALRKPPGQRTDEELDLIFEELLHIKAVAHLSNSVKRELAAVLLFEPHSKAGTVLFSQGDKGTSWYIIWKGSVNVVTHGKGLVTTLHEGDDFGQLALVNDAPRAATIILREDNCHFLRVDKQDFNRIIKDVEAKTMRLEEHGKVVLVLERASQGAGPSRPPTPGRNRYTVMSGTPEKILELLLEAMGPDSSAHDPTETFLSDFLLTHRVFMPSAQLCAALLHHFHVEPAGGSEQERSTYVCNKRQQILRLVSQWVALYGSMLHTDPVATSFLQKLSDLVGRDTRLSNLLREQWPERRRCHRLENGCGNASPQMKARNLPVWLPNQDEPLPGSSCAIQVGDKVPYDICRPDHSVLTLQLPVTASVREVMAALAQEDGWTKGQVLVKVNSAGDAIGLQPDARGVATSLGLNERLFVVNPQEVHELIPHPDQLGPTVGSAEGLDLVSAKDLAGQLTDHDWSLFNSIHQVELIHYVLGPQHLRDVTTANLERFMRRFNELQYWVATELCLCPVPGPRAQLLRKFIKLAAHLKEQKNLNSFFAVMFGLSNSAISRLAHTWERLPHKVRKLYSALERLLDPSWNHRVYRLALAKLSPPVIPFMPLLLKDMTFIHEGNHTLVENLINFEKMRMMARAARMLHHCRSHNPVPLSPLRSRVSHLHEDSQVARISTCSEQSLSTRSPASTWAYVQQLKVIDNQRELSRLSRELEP
Rap guanine nucleotide exchange factor 4 (Homo sapiens), sequence (Q8WZA2 whole entry, looked up): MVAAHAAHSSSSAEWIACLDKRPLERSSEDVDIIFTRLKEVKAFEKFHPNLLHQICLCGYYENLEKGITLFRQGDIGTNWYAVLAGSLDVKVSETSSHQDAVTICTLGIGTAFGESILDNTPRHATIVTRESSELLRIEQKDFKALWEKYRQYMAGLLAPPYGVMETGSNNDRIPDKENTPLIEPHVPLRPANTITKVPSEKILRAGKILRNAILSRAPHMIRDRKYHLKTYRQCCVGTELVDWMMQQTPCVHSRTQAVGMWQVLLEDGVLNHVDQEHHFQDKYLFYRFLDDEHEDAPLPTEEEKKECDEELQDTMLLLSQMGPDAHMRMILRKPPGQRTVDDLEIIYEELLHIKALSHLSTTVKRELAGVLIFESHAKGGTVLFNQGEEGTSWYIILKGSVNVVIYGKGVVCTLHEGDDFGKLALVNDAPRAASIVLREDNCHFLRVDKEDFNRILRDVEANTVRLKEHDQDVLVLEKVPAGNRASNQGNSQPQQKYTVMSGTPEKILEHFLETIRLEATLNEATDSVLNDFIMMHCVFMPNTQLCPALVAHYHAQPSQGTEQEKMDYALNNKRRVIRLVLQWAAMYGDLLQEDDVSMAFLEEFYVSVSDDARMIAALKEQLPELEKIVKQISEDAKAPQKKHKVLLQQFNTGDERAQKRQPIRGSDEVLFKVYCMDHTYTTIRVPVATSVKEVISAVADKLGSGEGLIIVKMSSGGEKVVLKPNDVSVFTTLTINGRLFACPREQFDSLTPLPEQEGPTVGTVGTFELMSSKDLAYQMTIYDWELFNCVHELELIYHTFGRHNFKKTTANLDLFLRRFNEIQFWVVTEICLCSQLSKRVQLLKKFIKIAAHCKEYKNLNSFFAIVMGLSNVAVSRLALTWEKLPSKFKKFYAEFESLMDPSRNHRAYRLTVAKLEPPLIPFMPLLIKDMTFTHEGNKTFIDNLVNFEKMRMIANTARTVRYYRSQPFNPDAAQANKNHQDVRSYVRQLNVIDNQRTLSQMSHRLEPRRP

Turning to `CC1(C)Cc2ccccc2-c2nnc(-c3ccc4ccccc4n3)n21`, the Potency entry in assay [1], in assay [2], in assay [3], in assay [4], in assay [5] and in assay [6] was “inactive” in each case.

Regarding `COc1ccc(/C=C(\NC(=O)c2cccs2)C(=O)Nc2ccc(C)cc2)cc1OC`, the Potency in assay [1] was 47.8 µM (active). For the same molecule, the Potency entry in assay [2], in assay [3], in assay [4], in assay [5] and in assay [6] was “inactive” throughout.

In the case of `CNC(=O)NC(=O)C(NC1CCCc2ccccc21)c1ccccc1` (stereo unspecified), the Potency result in assay [1], in assay [2], in assay [3], in assay [5] and in assay [6] was “inactive” throughout. Moreover, the Potency in assay [4] was 47.8 µM (active).

On to `CSCCC(NC(=O)c1ccc(Cl)cc1)C(=O)OCC(=O)NCc1ccco1` (stereo unspecified), for which the Potency entry in assay [1], in assay [2] and in assay [4] was “inactive” throughout. For the same molecule, the activation was 0.694% [at 17.1 µM, percent relative to cAMP agonist control] (inactive) in assay [3] and -1.33% [at 30.8 µM] (inactive) in assay [6]. In assay [5], the activity change, negative = inhibition is -13% [at 30.8 µM] (inactive).

For the molecule `N#Cc1c(-c2ccccc2)nc(SCc2ccc(Cl)cc2)[nH]c1=O`, the Potency in assay [1] and in assay [4] was 33.8 µM (active) in each case. Also, the Potency entry in assay [2], in assay [3], in assay [5] and in assay [6] was “inactive” in each case.

Take `CCOC(=O)c1c(NC(=O)c2ccc(S(=O)(=O)N3CCC(C)CC3)cc2)sc2c1CCN(C(C)C)C2`: the Potency entry in assay [1] and in assay [5] was “inactive” in each case. Also, the figures for the Potency in assay [2], in assay [3] and in assay [6] were 89.1 µM (active), 31.6 µM (active) and 44.7 µM (active), respectively. The outcome in assay [4] is “inactive [at 12.7 µM]”.

With `Nc1ncnc2nc(Sc3ccc(Cl)cc3)[nH]c12`, the Potency result in assay [1], in assay [2], in assay [3], in assay [4], in assay [5] and in assay [6] was “inactive” throughout.

Take `CC(C)(C)C(=O)NCc1ccc(C(=O)CN2C(=O)NC3(CCCC3)C2=O)s1`: the Potency entry in assay [1], in assay [2], in assay [3], in assay [4], in assay [5] and in assay [6] was “inactive” each time.

Consider `CN(C(=O)CSc1nc(-c2ccc(C(C)(C)C)cc2)c(C#N)c(=O)[nH]1)C1CCCCC1`, for which the Potency in assay [1] was 42.6 µM (active). Besides, the Potency result in assay [2], in assay [3], in assay [4], in assay [5] and in assay [6] was “inactive” in each case.

Consider `CN(Cc1ccc(F)cc1)C(=O)c1cccc(OCc2ccccc2)c1`, for which the Potency entry in assay [1], in assay [2] and in assay [4] was “inactive” in each case. For the same molecule, the activation was 10.9% [at 17.1 µM, percent relative to cAMP agonist control] (inactive) in assay [3] and -0.388% [at 30.8 µM] (inactive) in assay [6]. The activity change, negative = inhibition in assay [5] was 1.29% [at 30.8 µM] (inactive).

`CC(=O)NC(c1ccc(C)cc1)c1cc(Cl)c2cccnc2c1O` (stereo unspecified): the Potency entry in assay [1], in assay [2], in assay [3], in assay [4], in assay [5] and in assay [6] was “inactive” in each case.

As to `CC[C@@]1(c2ccccc2OC)ON(c2ccccc2C(F)(F)F)C1=O`, the Potency result in assay [1], in assay [2], in assay [3], in assay [4], in assay [5] and in assay [6] was “inactive” each time.

As to `Cc1nn(CC(=O)N(C)C2CCS(=O)(=O)C2)c(C)c1[N+](=O)[O-]` (stereo unspecified), the Potency result in assay [1], in assay [2] and in assay [4] was “inactive” in each case. For the same molecule, the activation in assay [3] was 2.8% [at 17.1 µM, percent relative to cAMP agonist control] (inactive); in assay [6], 30.9% [at 30.8 µM] (inactive). In addition, in assay [5], the activity change, negative = inhibition was -13.2% [at 30.8 µM] (inactive).

For `COc1ccc(C2CC(=O)n3c(nc4ccccc43)S2)cc1OC` (stereo unspecified), the Potency entry in assay [1], in assay [2] and in assay [4] was “inactive” in each case. The activation was 2.96% [at 17.1 µM, percent relative to cAMP agonist control] (inactive) in assay [3] and 6.35% [at 30.8 µM] (inactive) in assay [6]. In addition, the activity change, negative = inhibition in assay [5] was 10.2% [at 30.8 µM] (inactive).

For the molecule `COc1ccc(/C=C2\SC(=S)N(NS(=O)(=O)c3ccc(C)cc3)C2=O)c(OC)c1`, in assay [1], the Potency was 14.1 µM (active). The Potency result in assay [2] and in assay [4] was “inactive” throughout. Moreover, the activation in assay [3] was 6.75% [at 17.1 µM, percent relative to cAMP agonist control] (inactive); in assay [6], 20% [at 30.8 µM] (inactive). Also, the activity change, negative = inhibition in assay [5] was 7.67% [at 30.8 µM] (inactive).

As for `COC(=O)c1ccccc1NC(=O)CN1C(=O)COc2ccc(Cl)cc21`, the Potency result in assay [1], in assay [2], in assay [3], in assay [4], in assay [5] and in assay [6] was “inactive” each time.

On to `O/C=c1\ccc2cccc3nc(C(F)(F)F)nc1c23`, for which the Potency entry in assay [1], in assay [4] and in assay [5] was “inactive” each time. For the same molecule, the Potency in assay [2] was 100 µM (active); in assay [3], 100 µM (active); in assay [6], 39.8 µM (active).

In the case of `COc1ccccc1NC(=O)COC(=O)c1ccc([N+](=O)[O-])s1`, the Potency in assay [1] was 21.3 µM (active). Moreover, the Potency entry in assay [2], in assay [3], in assay [4], in assay [5] and in assay [6] was “inactive” throughout.

As for `Cc1ccc(NC(=O)COC(=O)Cn2c(C)csc2=O)c([N+](=O)[O-])c1`, the Potency result in assay [1], in assay [2], in assay [3], in assay [4], in assay [5] and in assay [6] was “inactive” each time.

Consider `Cn1c(=O)c2nc(SCC(=O)Nc3ccc(Cl)c(Cl)c3)n(C)c2n(C)c1=O`, for which the Potency result in assay [1], in assay [2], in assay [3], in assay [5] and in assay [6] was “inactive” in each case. Further, in assay [4], the outcome was “inactive [at 12.7 µM]”.

In the case of `O=C1C(Cl)=C(N2CCC(C(=O)O)CC2)C(=O)c2ccccc21`, the Potency entry in assay [1], in assay [2], in assay [3], in assay [4] and in assay [5] was “inactive” in each case. For the same molecule, in assay [6], the Potency is 15.8 µM (active).
